Rows were chosen to be rich in hits. Some 1.6% of all compounds tested hit in one or more screens of this group.
KCNQ2 enhance: KCNQ2 (rat) channel potentiation; CHO-K1 KCNQ2, FluxOR thallium flux fluorescence; active compounds read high; O88943; actives 0.54% (n = 310,000); B-score at 10 µM;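 active = fluorescence ratio B-score at least 3 SD of library B-scores, with initial fluorescence B-score within 3 of them, cut at about 5.3 in these data; same plate scores as AID 2156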;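 note: B-score of peak minus minimum over baseline fluorescence ratio after K+ and Tl+ stimulus; positive B-score means potentiation of KCNQ2 with more thallium influx and brighter signal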
Target sequence (O88943 whole entry, looked up): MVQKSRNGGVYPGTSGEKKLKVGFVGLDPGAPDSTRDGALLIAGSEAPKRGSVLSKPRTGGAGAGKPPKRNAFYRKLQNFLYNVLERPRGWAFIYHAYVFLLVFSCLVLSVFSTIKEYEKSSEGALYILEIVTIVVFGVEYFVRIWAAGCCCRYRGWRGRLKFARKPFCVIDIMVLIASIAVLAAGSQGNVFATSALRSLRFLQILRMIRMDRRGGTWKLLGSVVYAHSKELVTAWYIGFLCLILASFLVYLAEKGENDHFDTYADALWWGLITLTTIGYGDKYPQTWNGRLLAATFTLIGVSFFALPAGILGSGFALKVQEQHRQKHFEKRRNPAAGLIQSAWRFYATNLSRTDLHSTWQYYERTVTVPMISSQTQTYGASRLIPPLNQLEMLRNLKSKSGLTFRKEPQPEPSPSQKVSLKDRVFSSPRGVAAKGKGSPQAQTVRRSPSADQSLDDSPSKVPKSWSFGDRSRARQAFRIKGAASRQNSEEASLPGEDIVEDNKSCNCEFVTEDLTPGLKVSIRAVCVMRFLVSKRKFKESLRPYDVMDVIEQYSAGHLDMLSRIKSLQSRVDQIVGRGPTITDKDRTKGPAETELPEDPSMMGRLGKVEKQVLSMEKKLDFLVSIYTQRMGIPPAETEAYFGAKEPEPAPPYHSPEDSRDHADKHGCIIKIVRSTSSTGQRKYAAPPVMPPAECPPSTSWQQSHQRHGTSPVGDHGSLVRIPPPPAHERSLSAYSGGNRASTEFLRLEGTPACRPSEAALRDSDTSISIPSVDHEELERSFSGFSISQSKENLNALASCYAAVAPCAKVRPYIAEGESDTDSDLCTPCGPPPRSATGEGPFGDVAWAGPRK
KCNQ2 block: KCNQ2 (rat) channel inhibition; O88943; CHO-K1 KCNQ2, FluxOR thallium flux, 20 min; active compounds read low; B-score at 10 µM; actives 1.1% (n = 310,000); AID 2156;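 active = fluorescence ratio B-score at most minus 3 library SDs, with starting brightness B-score within 2 library SDs, cut at about -5.5 in these data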
Kir21 conf inh: confirmation of mouse Kir2.1 potassium channel inhibitors; shares compounds with KCNQ2 enhance; Kir2.1-expressing cells, FluxOR thallium flux fluorescence; active compounds read low; Tl flux remaining, % of negative control (active compounds read low), % at 10 µM; actives 41% (n = 2,300); AID 2032;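 active = Primary-screen hit whose thallium flux fell at least 3 control SD below untreated wells in both duplicates, with normal baseline fluorescence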;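 note: 0% = blank wells without stimulus and 100% = stimulated no-compound controls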
HEK293 Tl flux: alters thallium flux in parental HEK293 cells, Kir2.1 counter-screen. actives 19% (n = 2,300). FluxOR thallium flux fluorescence; 0% = unstimulated blank wells. shares compounds with KCNQ2 enhance. AID 2105. FluxOR signal as % of negative control (100 = no effect), % at 10 µM;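 active = dye signal at least 3 control SD above or below untreated wells in both duplicates, raw fluorescence within 3, either direction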;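 note: percent is based on the flux ratio of peak minus minimum fluorescence over baseline F0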
CHO-K1 Tl ctr: alters thallium flux in parental CHO-K1 cells, KCNQ2 counter-screen | AID 2282 | actives 43% (n = 1,200) | activity increase over 3SD of controls, % at 10 µM | FluxOR thallium flux fluorescence; zero = vehicle mean+3SD, 100% = vehicle-minus-blank window | shares compounds with KCNQ2 enhance;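 active = signal rise of at least 3 SD above the untreated control mean, in both duplicate wells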;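 note: counter screen of KCNQ2 potentiator hits so any rise reflects channel-independent effects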
KCNQ1 pot spec: human KCNQ1 counter-target activity of KCNQ2 potentiators; CHO KCNQ1 stable, FluxOR thallium flux fluorescence; beyond 3SD, as % of vehicle-control signal; activation over 3SD threshold, % at 10 µM; actives 28% (n = 1,200); shares compounds with KCNQ2 enhance;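 active = fluorescence ratio rise of at least 3 SD of vehicle wells above their mean, in both replicate wells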;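 note: 0% = vehicle mean plus 3 SD and 100% = vehicle minus unstimulated blank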
KCNQ2 pot confirm: confirmation of rat KCNQ2 potassium channel potentiators; shares compounds with KCNQ2 enhance; CHO-KCNQ2 cells, FluxOR thallium flux fluorescence; actives 68% (n = 1,200); potentiation, less the hit threshold, % at 10 µM;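 active = fluorescence ratio rising 3 SD or more over the vehicle control mean in both replicates, plus primary screen hit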;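 note: peak minus minimum thallium fluorescence divided by baseline after K/Tl stimulus; 0% = vehicle mean plus 3 SD and 100% = vehicle minus unstimulated blank difference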
Kir21 spec: selectivity of KCNQ2 potentiators: effect on mouse Kir2.1; AID 2345; actives 2% (n = 1,200); shares compounds with KCNQ2 enhance; HEK293 Kir2.1, FluxOR thallium flux fluorescence; activity over 3SD threshold, % at 10 µM;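 active = fluorescence ratio rise of at least 3 SD above the vehicle-control mean, seen in both replicates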;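 note: 0% = vehicle mean plus 3 SD and 100% = vehicle minus no-stimulus blank window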
KCNQ2 W236L pot: KCNQ2 potentiators acting on retigabine-insensitive rat KCNQ2 W236L mutant; shares compounds with KCNQ2 enhance; current increase over 3SD of negative controls (%), active compounds read high, % at 25 µM; actives 10% (n = 940); CHO KCNQ2-W236L, automated patch clamp current;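 active = current increase at least 3 SD of the untreated controls above them in both duplicate recordings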
* = called active by the depositor; i = inactive; . = not tested or not shown.

SMILES | KCNQ2 enhance | KCNQ2 block | Kir21 conf inh | HEK293 Tl flux | others
CCn1c(COc2ccc(C)cc2)nnc1SCc1ccc(C#N)cc1 | . | i | 68%* | i
COc1ccc(CCNS(=O)(=O)c2cc3c4c(c2)CCN4C(=O)CC3)cc1 | . | i | . | .
CCc1nc(C)cn1S(=O)(=O)c1cc(C)c(OC)cc1C | 1.6 | i | . | .
CCCCS(=O)CC(COC)OC(=O)c1ccccc1 (stereo not given) | 0.03 | i | . | .
COC(=O)CSc1[nH]c2ccc(F)cc2c1[N+](=O)[O-] | 6.4* | i | i | i | CHO-K1 Tl ctr=-10;KCNQ1 pot spec=-27;KCNQ2 pot confirm=29*;Kir21 spec=-40;KCNQ2 W236L pot=38%*
Cc1cc(Cl)c(S(=O)(=O)N2CCCC2)cc1OCC(=O)NC1CCCCC1 | 27* | i | i | 139%* | CHO-K1 Tl ctr=-17;KCNQ1 pot spec=-5;KCNQ2 pot confirm=133*;Kir21 spec=-48;KCNQ2 W236L pot=i
O=c1[nH]c(NC2CCCCC2)c([N+](=O)[O-])c(=O)[nH]1 | 0.02 | i | . | .
Cc1cc(F)ccc1S(=O)(=O)Nc1ccccc1C(=O)Nc1ccccc1N1CCOCC1 | . | i | . | .
NC(=NCCc1c[nH]c2ccccc12)NC(=O)c1ccc(F)cc1 | 0.4 | i | 34%* | i
Cc1ccc(C(=O)CSc2nc(C(C)C)nc3ccccc23)cc1 | 3.9 | i | . | .
Cc1ccc(S(=O)(=O)Nc2cc(=O)[nH]c(SCC(=O)Nc3cccc(C)c3)n2)cc1 | 5.3* | i | i | i | CHO-K1 Tl ctr=30*;KCNQ1 pot spec=-5;KCNQ2 pot confirm=18*;Kir21 spec=-33;KCNQ2 W236L pot=i
O=C(c1ccncc1)N1N=C(C2CC2)CC1(O)C(F)(F)F (stereo not given) | 6.5* | i | i | i | CHO-K1 Tl ctr=56*;KCNQ1 pot spec=-9;KCNQ2 pot confirm=-21;Kir21 spec=-43
CCOC(=O)c1ccc(NC(=O)N2CCN(c3cccc(OC)c3)CC2)cc1 | . | i | . | .
C[C@@H]1CC=C[C@H]2[C@H]1C(=O)N(Cc1ccccc1)[C@H]2c1ccc(C(F)(F)F)cc1 | . | i | . | .
Cc1cc(C)c2c(=O)n(CC(=O)NC3CCCC3)sc2n1 | 4.2 | i | . | .
CCOC(=O)c1ccc2c(c1)n(CC)c(/C=C/N(C)c1ccccc1)[n+]2CC | . | i | . | .
c1ccc(CNCCC(Cc2ccccc2)c2ccco2)cc1 (stereo not given) | . | i | 17%* | 74%*
CC(=O)c1cc(C#N)c(N2CCOCC2)nc1C | 0.75 | i | . | .
O=C(NCc1ccco1)c1ccc(N2CCCCC2)c([N+](=O)[O-])c1 | 1.1 | i | . | .
CC(C)CCn1c(COc2ccccc2)nn(CCC#N)c1=S | . | i | . | .
CCCCN(C(=O)Cc1ccc(S(=O)(=O)N2CCOCC2)s1)c1c(N)n(CCCC)c(=O)[nH]c1=O | . | i | . | .
CCN(Cc1ccccc1)C(=S)NC(=O)c1ccccc1Br | 8.6* | i | i | 418%* | CHO-K1 Tl ctr=-16;KCNQ1 pot spec=52*;KCNQ2 pot confirm=46*;Kir21 spec=-23;KCNQ2 W236L pot=i
CC(=O)c1cccc(CN(C)CC2CCCN(CCc3ccccc3C)C2)c1 (stereo not given) | 0.27 | i | 51%* | i
COC(=O)C1=C(C)N(Cc2ccccc2)C(=NCc2ccc(OC)cc2)N[C@H]1c1cccc(F)c1 | . | i | 26%* | i
Cc1cccc2c(N=O)c(O)n(CCc3ccccc3)c12 | . | i | . | .
SMILES | KCNQ2 enhance | KCNQ2 block | Kir21 conf inh | HEK293 Tl flux | others
CC(C)CCC(CCNCc1ccccn1)c1ccc2c(c1)OCO2 (stereo not given) | . | i | 57%* | i
COc1ccc(NC(=O)CS(=O)CC(=O)N2CCN(C3CCCC3)CC2)cc1 (stereo not given) | . | i | . | .
Cc1cc(Cl)c(S(=O)(=O)N2CCSCC2)cc1OCC(=O)NC1CCCCC1 | 32* | i | i | 126%* | CHO-K1 Tl ctr=6.8*;KCNQ1 pot spec=-17;KCNQ2 pot confirm=122*;Kir21 spec=-26;KCNQ2 W236L pot=i
O=C(COC(=O)C1(c2ccc(Cl)cc2)CCCC1)Nc1ncc(C(F)(F)F)cc1Cl | . | i | . | .
O=C(NC(=S)Nc1ccccc1N1CCCCC1)c1ccco1 | 3.7 | i | . | .
CCCCc1cc(=O)oc2cc(C)cc(OCC(=O)N3C[C@H]4C[C@@H](C3)c3cccc(=O)n3C4)c12 | . | i | . | .
Cn1ccc(NC(=O)Nc2cccc([N+](=O)[O-])c2)n1 | . | i | . | .
CCN(CC)C(=O)C1CCN(C(=O)c2oc3ccc(C)cc3c2C)CC1 | . | i | . | .
S=c1nc(C2CC2)[nH]c2ccccc12 | 16* | i | i | 341%* | CHO-K1 Tl ctr=17*;KCNQ1 pot spec=-11;KCNQ2 pot confirm=46*;Kir21 spec=-18;KCNQ2 W236L pot=i
CCN(CC)S(=O)(=O)c1ccc(O)c(C(=O)OCC(=O)Nc2ccc(OC(F)(F)F)cc2)c1 | 0.62 | i | . | .
COc1ccc(C(=O)Nc2cc(OC)ccc2OC)cc1 | 0.02 | i | . | .
COc1cccc(NC(=O)c2ccc3c(c2)CCN3S(C)(=O)=O)c1 | 17* | i | i | i | CHO-K1 Tl ctr=2.5*;KCNQ1 pot spec=-14;KCNQ2 pot confirm=-32;Kir21 spec=-40
CCSc1nc2c(c(-c3ccc(C)o3)c1C#N)CCCC2 | . | i | . | .
O=C(Nc1ccc(N2CCOCC2)cc1)c1nc2ccccc2s1 | 0.43 | i | . | .
CCCCn1c(-c2ccccc2)cnc1SCC(=O)NCCc1ccc(OC)c(OC)c1 | . | i | 56%* | i
CCCC[C@@H]1C[C@H]1[C@@H](NC(=O)c1ccco1)c1ccc(Cl)cc1 | . | i | . | .
Clc1ccc2c(c1)C(N1CCNCC1)Cc1ccccc1S2 (stereo not given) | -12 | -12* | 32%* | i
CC1(C)CC(=O)C(=Cc2cn(CCC#N)nc2-c2ccc(Cl)cc2)C(=O)C1 | 3.8 | i | . | .
NS(=O)(=O)c1ccc(CCNC(=O)CNC(=O)c2ccc(Oc3ccccc3)cc2)cc1 | . | i | . | .
O=C(Cc1ccccc1[N+](=O)[O-])N/N=C/c1cccnc1 | . | i | . | .
CC(NC(=O)NC12CC3CC(CC(C3)C1)C2)c1ccc2c(c1)OCO2 (stereo not given) | 15* | i | i | i | CHO-K1 Tl ctr=28*;KCNQ1 pot spec=-18;KCNQ2 pot confirm=56*;Kir21 spec=-39;KCNQ2 W236L pot=i
CC(=O)Nc1ccc(NC(=O)CSc2ncc(C(=O)Nc3ccc(F)cc3)c(=O)n2C)cc1 | . | i | . | .
CC1=CC(C)(C)n2c(O)c(N=NC(N)=S)c3c(C)c(C)cc1c32 | 1.9 | i | . | .
C/C(CCN1CCc2nc(-c3ccccc3)c(-c3ccccc3)cc2C1)=N\O[C@@H](C)c1cc(-c2c(C)cc(C)cc2C)no1 | . | i | . | .
